In all, about 1,400 compounds went through this assay and about 380 (27%) were called active.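 Rule for the calls: active = mean inhibition above 50% across duplicate retests at 10 µM; inactive = the rest.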 This is one part of the list.
experiment: yeast NALP1 reporter signal suppression – S. cerevisiae, luminescence, single concentration, NALP1 inhibitor project, confirmation (AID 488841);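 note: plate controls were DMSO in galactose medium for no effect and cells in plain SD medium for full effect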; conditions: S. cerevisiae NALP1/ASC/Caspase-1 reporter, beta-gal luminescence; at 10 µM; hits give high values

Structure (SMILES) | inhibition
CC(=O)Nc1cccc(OCCCNC(=O)C2CCC2)c1 | 28.2% (inactive)
COc1ccccc1OCCN1CSC(=S)N(C)C1 | 47% (inactive)
CCCN(CCC)C(=O)Cn1c(=O)n(CCCCC(=O)NCc2ccco2)c(=O)c2ccccc21 | 29.8% (inactive)
O=C(NC(Cc1c[nH]c2ccccc12)C(=O)O)/C(=C\c1ccc2c(c1)OCO2)NC(=O)c1ccccc1 (stereo not given) | 32.5% (inactive)
CCN(CC)S(=O)(=O)c1cccc(C(=O)Oc2cccc(NC(=O)c3cccs3)c2)c1 | 36% (inactive)
COc1ccccc1NC1=C(N2CCCCC2)C(=O)c2ccccc2C1=O | 49.1% (inactive)
O=C1CC(c2ccccc2Cl)CC(O)=C1C=Nc1ccccc1 (stereo not given) | 52.8% (active)
CCN(c1ccccc1)S(=O)(=O)c1cc(NC(=O)Nc2ccccc2C#N)ccc1Cl | 17.4% (inactive)
CC(C)C(C(=O)O)N1C(=O)/C(=C/c2cccn2C)SC1=S (stereo not given) | 42.4% (inactive)
Cc1cc(C)c(NC(=O)/C(=C/c2ccccc2)c2ccccc2)c(C)c1 | 31.8% (inactive)
c1ccc(-c2cccc(-c3ccccn3)n2)nc1 | 86.2% (active)
S=c1[nH]nc(-c2ccco2)n1/N=C/c1cccc(Cl)c1Cl | 56% (active)
Cc1cccc(C)c1NC(=O)CSc1nc2ccccc2c(=O)[nH]1 | 31.1% (inactive)
Cc1ccc(-c2csc(NC(=O)c3ccc(F)cc3)c2C(=O)O)cc1 | 89.8% (active)
CCOC(=O)N1CCN(c2ccc(Cl)c(Cl)c2)CC1 | 60.3% (active)
O=[N+]([O-])c1cccc(CNc2ccc3c(c2)CCC3)c1 | 52.9% (active)
O=c1[nH][nH]c(-c2ccccc2O)c1C(C[N+](=O)[O-])c1ccc(Cl)cc1Cl (stereo not given) | 37.8% (inactive)
Cc1oc(C(=O)O)cc1COc1ccc2c3c(c(=O)oc2c1)CCC3 | 14.6% (inactive)
Fc1ccccc1-c1ccc(/C=N/Nc2nc3ccccc3[nH]2)o1 | 60.4% (active)
COc1ccc(C(=O)/C=C/c2ccc(OC)c(CN3CCOCC3)c2)cc1 | 63.4% (active)
O=C(Cn1cccc(C(F)(F)F)c1=O)c1ccc(Cl)cc1 | 22% (inactive)
CC(C)NC(=O)CSc1nc(-c2ccccc2)cs1 | 56.1% (active)
O=C(Nc1ccc(Cl)c(Cl)c1)Oc1ccc(NC(=O)c2ccco2)cc1 | 52.8% (active)
CCCCCCCCCCCCCCCC[n+]1ccc(/C=N/O)cc1 | 82% (active)
CCCCCOc1ccc(Cn2ccnc2)cc1[N+](=O)[O-] | 43% (inactive)

Structure (SMILES) | inhibition
COc1cc(C(=O)CCN2CCC(c3ccccc3)C2)cc(OC)c1OC (stereo not given) | 41% (inactive)
CCc1ccc(CC(=S)N2CCOCC2)cc1 | 42.3% (inactive)
CCOC(=O)N1CCC(=NNS(=O)(=O)c2cccc([N+](=O)[O-])c2)CC1 | 24% (inactive)
Cn1c(=O)n(CCCOc2ccc(Cl)cc2)c2ccccc21 | 45.5% (inactive)
COc1cc(C=O)ccc1Oc1nnnn1-c1ccccc1 | 35% (inactive)
CN(C=[N+](C)C)c1cccc2c1C(=O)c1ccccc1C2=O | 37% (inactive)
Cc1nc(N)sc1N=Nc1ccc(Br)cc1 | 50.6% (active)
COc1ccc(-c2nc(N)n(S(=O)(=O)c3ccc(C)cc3)n2)cc1 | 44.7% (inactive)
Cn1cc(C(=O)NCc2ccc(F)cc2)c(=O)c2cc(S(=O)(=O)N3CCCCC3)ccc21 | 32.6% (inactive)
CCOc1ccc(OCCSc2nc3ccccc3o2)cc1 | 42.4% (inactive)
C=CCNCCCCOc1ccc(Br)cc1C | 41.7% (inactive)
CCCc1[nH]nc2c1C(c1ccoc1)C(C#N)=C(N)O2 (stereo not given) | 37.9% (inactive)
O=S(=O)(Nc1ccc(Oc2ncccn2)c(Cl)c1)c1ccc(F)cc1 | 23% (inactive)
CCOP(=O)(C1=C(O)C(=O)C(C(C)(C)C)=CC1=O)c1ccccc1 (stereo not given) | 24.9% (inactive)
COc1ccc2c(c1)O/C(=C\c1sccc1C)C2=O | 65.4% (active)
CNC(=O)c1nnsc1S(=O)(=O)c1ccc(Cl)cc1 | 86.2% (active)
CC1CCCN(CCOCCOc2ccc(Br)cc2Cl)C1 (stereo not given) | 42% (inactive)
COc1ccc(C2SCC(=O)N2CCCN(C)C)cc1 (stereo not given) | 35% (inactive)
Cc1ccc(CC(=O)Nc2ccccc2-c2ccccc2)cc1C | 35.9% (inactive)
CCCCCCOc1ccc(N2C(=O)CC(N3CCC(C(=O)OCC)CC3)C2=O)cc1 (stereo not given) | 21.6% (inactive)
Cc1cc(C)c(S(=O)(=O)Nc2ccc(OCC(=O)O)cc2)c(C)c1 | 27.6% (inactive)
COCCNC(=O)c1ccc(C)c(S(=O)(=O)Nc2ccc(C)cc2)c1 | 32.9% (inactive)
CC(NC(=O)/C(C#N)=C/c1ccc([N+](=O)[O-])o1)c1ccccc1 (stereo not given) | 52.1% (active)
CC(C)C(NS(=O)(=O)c1ccc2c(c1)oc(=O)n2C)C(=O)N1CCN(C2CCCCC2)CC1 (stereo not given) | 25.9% (inactive)
Cc1ccc(NC2(C#N)C(=O)Nc3ccccc32)cc1 (stereo not given) | 30.8% (inactive)

Structure (SMILES) | inhibition
N#C/C(=C/c1cccs1)c1nc2ccccc2[nH]1 | 89% (active)
CC(C)CC(=O)/C(=C\c1ccc(Cl)cc1Cl)n1cncn1 | 100% (active)
Cc1cc(C)cc(C(=O)OCC(=O)NCCNC(=O)COC(=O)c2cc(C)cc(C)c2)c1 | 31.4% (inactive)
Cc1ccccc1-c1ccc(C(=O)Nc2cccc(F)c2)o1 | 52.9% (active)
CC(C)(C)C(=O)NC1CCN(S(=O)(=O)c2ccc(C(F)(F)F)cc2)CC1 | 18.1% (inactive)
CN(C)c1ccc(/C=C/c2ccc3ccccc3[n+]2C)cc1 | 85.5% (active)
O=C1c2ccsc2SCCN1Cc1c(Cl)cccc1Cl | 53.7% (active)
CCOC(=O)C(=CNNc1ccsc1C(=O)OC)C(=O)OCC | 37.1% (inactive)
O=C(NC(N1CCOCC1)C(Cl)(Cl)Cl)c1ccc(Br)cc1 (stereo not given) | -17.9% (inactive)
O=C(NC1CCCC1)c1ccc(CN2CCOCC2)cc1 | 33.8% (inactive)
CC(=O)N1CCCc2cc(S(=O)(=O)N3CCc4ccccc4C3)ccc21 | 33.2% (inactive)
CCNc1c(C(=O)O)ccc2c1C(=O)c1ccccc1C2=O | 32.4% (inactive)
Cc1cccc(/C(N)=N/OC(=O)c2ccc3c(c2)OCO3)c1 | 54.1% (active)
Cc1cc(=O)n2ccccc2c1C#N | 9.65% (inactive)
COc1ccc(OC)c(S(=O)(=O)Nc2ccc(O)c3ccccc23)c1 | 32.9% (inactive)
Clc1cccc(OCCN2CCN(CCOc3cccc(Cl)c3)CC2)c1 | 60.4% (active)
O=[N+]([O-])c1ccc(NC(=S)NCCc2ccc(F)cc2)cc1 | 85.5% (active)
CNC(CC(=O)c1ccc([N+](=O)[O-])cc1)C(Cl)(Cl)Cl (stereo not given) | 47.5% (inactive)
COc1ccccc1/C=N\N=C(\N)c1ccccn1 | 43.3% (inactive)
COc1ccc(N=c2cc(-c3ccc(OC)cc3)oc3ccccc23)cc1 | 49.6% (inactive)
O=C1NC(c2ccccc2)Nc2c1sc(=S)n2-c1ccccc1 (stereo not given) | 25.1% (inactive)
CN1CCN(C2=C(Cl)C(=O)N(CCc3ccccc3)C2=O)CC1 | 46.6% (inactive)
c1cnc2c(c1)ccc1cccnc12 | 40.4% (inactive)
O=C(NC(CO)Cc1ccc([N+](=O)[O-])cc1)C(Cl)Cl (stereo not given) | 29.8% (inactive)
Cc1cccc2sc(N(CCCN(C)C)C(=O)c3sc4ccccc4c3Cl)nc12 | 35.9% (inactive)

Structure (SMILES) | inhibition
O=[N+]([O-])c1ccc(N2CCN(c3ccc(Cl)nn3)CC2)c(Cl)c1 | 29.9% (inactive)
CN1C/C(=C/c2ccncc2)C(=O)/C(=C/c2ccncc2)C1 | 13.2% (inactive)
Cc1c(C(=O)NCC2COc3ccccc3O2)oc2ccc(S(=O)(=O)N3CC(C)CC(C)C3)cc12 (stereo not given) | 21.3% (inactive)
CCCCCOc1ccc(Br)cc1/C(C)=N/NC1=NCCN1 | 51.2% (active)
COc1ccc(CNC(=O)CCNS(=O)(=O)c2ccc(C)cc2)cc1 | 19.6% (inactive)
CC1CN(C(=O)Nc2ccc3c(c2)OCO3)CC(C)O1 (stereo not given) | 30.4% (inactive)
COc1ccc(/C=N/N2CCOCC2)cc1COc1ccc(Cl)cc1 | 51.8% (active)
CCc1ccc(C(=O)NC(CC(C)C)C(=O)O)cc1 (stereo not given) | 24.6% (inactive)
CCCCN(C)CCC(=O)Nc1ccc(Cl)cc1 | 28.4% (inactive)
N#Cc1ccc(NC(=O)Nc2ccc(Cl)cc2)cc1 | 67% (active)
CCCCCCCCCCCCCCCC[n+]1ccc(C(N)=O)cc1 | 81.4% (active)
Cc1cccc(C)c1C(OCCN(C)C)C1CCCCC1 (stereo not given) | 37% (inactive)
CC(C)(C)c1nnc(N/N=C/c2cc(Br)ccc2O)n(N)c1=O | 53.5% (active)
COc1ccc(C2=C/C(=C/c3cccnc3)C(=O)O2)cc1OC | 40.3% (inactive)
CCn1c(SCC(=O)Nc2oc(-c3ccccc3)c(-c3ccccc3)c2C#N)nnc1-c1cc(OC)cc(OC)c1 | 22.6% (inactive)
O=C(c1cc(-c2ccc(O)cc2)on1)N1CCc2ccccc2C1 | 56.5% (active)
O=C(N/N=C/c1cccc(F)c1)c1c(O)c2ccccc2[nH]c1=O | 31.5% (inactive)
O=C(CCl)Nc1cc(-c2ccccc2)nn1-c1ccccc1 | 68.9% (active)
Cc1ccc2nc(-c3ccc(NC(=O)CN(c4ccccc4C)S(C)(=O)=O)cc3)sc2c1 | 37.2% (inactive)
Nc1nc(-c2ccco2)nn1S(=O)(=O)c1ccccc1 | 23.4% (inactive)
CN(C)c1ccc(N2C(=O)CC(Sc3ccccc3C(=O)O)C2=O)cc1 (stereo not given) | 24.6% (inactive)
CCOC(=O)C1C(=O)Oc2ccc3ccccc3c2C1C1CCOC1=O (stereo not given) | 19.4% (inactive)
CN1CCN(S(=O)(=O)c2ccc(Br)c3nsnc23)CC1 | 19.9% (inactive)
COc1ccc(C(=O)NCc2ccccc2)cc1S(=O)(=O)N1CCCc2ccccc21 | 32.7% (inactive)
COc1ccc(CCn2c(C(C)C)nc3c(c(=O)c4ccccc4n3C)c2=O)cc1 | 25.9% (inactive)

Source: PubChem BioAssay AID488841 (Sanford-Burnham Center for Chemical Genomics, 2010)
